The record followed here is PubChem BioAssay (NCI).

This is part of a sample that, as a whole, favours compounds with a hit. Of some 79,000 tested, about 15% had one in any assay. Values without a mark were called inactive. Activity calls are given as the source filed them. Rule as the data show it: active = growth inhibition above about 70%; inactive = the rest.

Experiment [1] can be described thus: NCI Yeast Anticancer Drug Screen. Data for the rad50 strain (AID 155).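 Also: 0% = growth of vehicle-only cultures of the same strain.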 As to conditions: S. cerevisiae rad50 strain growth inhibition; at 50.0 µM; active compounds read high. A digest of the protocol:
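A DNA repair-deficient yeast mutant serves as the test organism; compound-induced growth inhibition is calculated against vehicle-treated cells.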

The nature of experiment [2]: NCI Yeast Anticancer Drug Screen. Data for the mec2-1 strain (AID 157). As to conditions: S. cerevisiae mec2-1 strain, at 50.0 µM, active compounds read high. Summed up: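 Yeast mec2-1 mutant treated with compound. Readout: growth inhibition vs vehicle controls.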
Experiment [3] can be described thus: NCI Yeast Anticancer Drug Screen. Data for the sgs1 mgt1 strain (AID 161).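 Also: 0% = growth of cultures given vehicle only.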 As to conditions: S. cerevisiae sgs1 mgt1 strain, at 50.0 µM, active compounds read high. Summed up: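 Mutant yeast exposed to compound; growth scored against vehicle-only wells.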
A short description of experiment [4]: NCI Yeast Anticancer Drug Screen. Data for the cln2 rad14 strain (AID 165).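 Also: 0% = growth equal to vehicle treated cultures.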 As to conditions: S. cerevisiae cln2 rad14 strain, at 50.0 µM, active compounds read high. Summed up: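 cln2 rad14 yeast strain; compound exposure; growth inhibition read vs vehicle controls.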
Experiment [5] in a line: NCI Yeast Anticancer Drug Screen. Data for the bub3 strain (AID 167). As to conditions: S. cerevisiae bub3 mutant strain, at 50.0 µM, active compounds read high. A digest of the protocol:
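Inhibition values come from growth of compound-treated mutant yeast normalised to vehicle-treated controls.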

Experiment [6] can be described thus: NCI Yeast Anticancer Drug Screen. Data for the mlh1 rad18 strain (AID 175). As to conditions: S. cerevisiae mlh1 rad18 strain growth inhibition; at 50.0 µM; active compounds read high. A digest of the protocol: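 Yeast w/ defined DNA-repair lesions; compound exposure; growth vs vehicle controls → % inhibition.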

As to `Cn1nc(-c2ccccc2)c(-c2cc(-c3ccccc3)n[nH]2)c(N)c1=O`, the growth inhibition in experiment [1] was 18.9%; in experiment [2] it was 12.4%; in experiment [3], 20.8%; in experiment [4], 7.9%; in experiment [5], 19.7%; in experiment [6] it was 22.9%.
For `Cn1cnc2c([nH]c(=O)n2C2OC(CO)C(O)C2O)c1=N` (stereo not drawn), the growth inhibition is 13.5% in experiment [1]; 1.05% in experiment [2]; 2% in experiment [3]; -35.4% in experiment [4]; 3.55% in experiment [5]; 9.55% in experiment [6].
Regarding `CC1CCC2N(C1)CC1C3(O)CC4(O)C(CCC5C(=O)C(O)CCC54C)C3(O)CC(O)C1(O)C2(C)O` (stereo not drawn), the growth inhibition is 5.5% in experiment [1]; -26.9% in experiment [2]; -10.8% in experiment [3]; 10.9% in experiment [4]; -9.1% in experiment [5]; -7.7% in experiment [6].
In the case of `COc1cccc(OC)c1NC(=O)NCCCl`, the growth inhibition in experiment [1] was -8.3%; in experiment [2] it was 14.6%; in experiment [3] it was 2.25%; in experiment [4], 50.8%; in experiment [5] it was 0.15%; in experiment [6] it was 14.4%.
Take `Cc1cc(C(=O)NN)no1`: the growth inhibition in experiment [1] was -4.75%; in experiment [2] it was -4.4%; in experiment [3] it was -3.9%; in experiment [4] it was -10.4%; in experiment [5], -7.15%; in experiment [6], -8.15%.
Consider `F[Si](c1ccccc1)(c1ccccc1)c1cccc2ccccc12`, for which the growth inhibition in experiment [1] was 98.7% (active); in experiment [2], 98.6% (active); in experiment [3], 99.2% (active); in experiment [4] it was 98.8% (active); in experiment [5], 98.5% (active); in experiment [6] it was 98.8% (active).
In the case of `O=S(=O)(c1ccc(I)cc1)c1ccc(I)cc1`, the growth inhibition in experiment [1] is 22.6%; in experiment [2], 0.1%; in experiment [3] it was -9.15%; in experiment [4], 5.2%; in experiment [5] it was 5.35%; in experiment [6], 3.7%.
`CCOC(=O)c1nc(-c2ccccc2)c(-c2ccccc2)c(-c2ccccc2)c1C`: the growth inhibition was -24.6% in experiment [1]; -2.55% in experiment [2]; 10.2% in experiment [3]; -36.9% in experiment [4]; -0.6% in experiment [5]; -4.85% in experiment [6].
For `O=C(Nc1ccc(S(=O)(=O)N2CCCCC2)cc1)Oc1ccccc1C(=O)O`, the growth inhibition is 26.4% in experiment [1]; -4.5% in experiment [2]; 3.15% in experiment [3]; 16.1% in experiment [4]; -1.65% in experiment [5]; 4.8% in experiment [6].
On to `CCOC(=O)C1CC(=O)N(Cc2ccccc2)C(=O)N1` (stereo not drawn), for which the growth inhibition in experiment [1] is -11.1%; in experiment [2] it was 1.8%; in experiment [3], -17.6%; in experiment [4], -16.9%; in experiment [5] it was 22.1%; in experiment [6], -3.5%.
On to `O=C1C(O)=C(Br)C(=O)C(O)=C1Br`, for which the growth inhibition was 6.2% in experiment [1]; -12.2% in experiment [2]; 10.1% in experiment [3]; -12.1% in experiment [4]; 15.4% in experiment [5]; 11.6% in experiment [6].
For the compound `CCOP(=O)(OCC)c1c(C(=O)OC)cc(=O)[nH]c1-c1ccc(C)cc1`, the growth inhibition in experiment [1] was 44.9%; in experiment [2] it was 23.4%; in experiment [3], 40%; in experiment [4], 25.2%; in experiment [5] it was 53.7%; in experiment [6], 61.3%.
As to `CC(C)(C)C(=O)Nc1ccc(NS(=O)(=O)c2ccccc2)cc1`, the growth inhibition in experiment [1] is 6.85%; in experiment [2], -4.3%; in experiment [3] it was 2.85%; in experiment [4], 1.8%; in experiment [5] it was 2.9%; in experiment [6], -21.1%.
With `C[C@]12CCC(=O)CC1CCCC2=O` (stereo partly drawn), the growth inhibition was 9.9% in experiment [1]; -10.8% in experiment [2]; 6.4% in experiment [3]; 24.1% in experiment [4]; -6.7% in experiment [5]; 19.8% in experiment [6].
Consider `O=C(Nc1ccc(N=C=S)cc1Cl)c1ccc2ccccc2c1O`, for which the growth inhibition in experiment [1] was 15.6%; in experiment [2], 14.3%; in experiment [3], 6.75%; in experiment [4] it was 12.6%; in experiment [5] it was 4.05%; in experiment [6], 8.25%.
In the case of `N#CC(CC(=O)NN)C(=O)NN` (stereo not drawn), the growth inhibition is -20.4% in experiment [1]; -8.9% in experiment [2]; -21% in experiment [3]; -12.4% in experiment [4]; -38.7% in experiment [5]; -22.5% in experiment [6].
`Cc1cc(=O)[nH]c(NN2C(Cl)C(=O)C2c2c(O)ccc3ccccc23)n1` (stereo not drawn): the growth inhibition in experiment [1] is -8.2%; in experiment [2] it was -10.6%; in experiment [3], -0.75%; in experiment [4], 13.3%; in experiment [5], 0.7%; in experiment [6], -32.8%.
For the compound `CCCc1cc(=O)oc2c3c(cc(OC(C)C)c12)O[C@H](C)[C@H](C)[C@@H]3O`, the growth inhibition in experiment [1] was 3.55%; in experiment [2], 0.15%; in experiment [3] it was -10.8%; in experiment [4], -1.45%; in experiment [5], -7.6%; in experiment [6] it was 18.8%.
Consider `O=C(/C=C/c1ccco1)CCN1CCOCC1`, for which the growth inhibition in experiment [1] was 8.15%; in experiment [2], -4.6%; in experiment [3], 24.8%; in experiment [4], -44.1%; in experiment [5] it was -7.25%; in experiment [6], 13.8%.
Consider `O=C(O)CCC1(C(=O)O)NCCc2c1[nH]c1ccccc21` (stereo not drawn), for which the growth inhibition is 8.1% in experiment [1]; 11.8% in experiment [2]; 5.1% in experiment [3]; 8.55% in experiment [4]; 7.9% in experiment [5]; 12.6% in experiment [6].
As to `COC(=O)COC(=O)C1C(C(N)=O)N(CC(=O)OC)CCN1CC(=O)OC` (stereo not drawn), the growth inhibition in experiment [1] was 0.2%; in experiment [2], -0.9%; in experiment [3], -27.4%; in experiment [4], -7.35%; in experiment [5], -3.9%; in experiment [6] it was -5.95%.
As for `O=C(O)c1ccc(C2=Cc3cc(Cl)ccc3OC2)cc1`, the growth inhibition in experiment [1] is 19.6%; in experiment [2], -5.1%; in experiment [3], -19.4%; in experiment [4] it was 26.2%; in experiment [5], -15.1%; in experiment [6], -11.1%.
For the compound `O=C1CCC(c2nc3ccccc3o2)C(=O)N1` (stereo not drawn), the growth inhibition is -5.1% in experiment [1]; -20.5% in experiment [2]; -10.6% in experiment [3]; 0.65% in experiment [4]; -11.2% in experiment [5]; -13.7% in experiment [6].
For the compound `Oc1ccc(-c2nnc(-c3ccc(O)cc3)nn2)cc1`, the growth inhibition in experiment [1] is 10.8%; in experiment [2], 17.4%; in experiment [3], 21.1%; in experiment [4], 17.4%; in experiment [5], 23.2%; in experiment [6], 10.9%.
For the compound `CCCCCSCCC(=O)O`, the growth inhibition in experiment [1] is 12.4%; in experiment [2] it was 11.7%; in experiment [3], 11.2%; in experiment [4], 4.25%; in experiment [5], -1.2%; in experiment [6], -6.35%.
Take `COC(=O)N/N=C/c1cccnc1`: the growth inhibition in experiment [1] is 2.05%; in experiment [2], -6.6%; in experiment [3], -3.05%; in experiment [4] it was -72.2%; in experiment [5], 9.8%; in experiment [6], -26.8%.
For `C1=CC2CCC1C1CSCC21` (stereo not drawn), the growth inhibition in experiment [1] is -3.15%; in experiment [2], -11.6%; in experiment [3], -8.95%; in experiment [4], -33.8%; in experiment [5] it was -3.45%; in experiment [6] it was -12.7%.
With `N#C/C(=C\NC(=S)Nc1ccccc1Cl)C(=O)c1ccc2ccccc2c1`, the growth inhibition was -24.4% in experiment [1]; -18% in experiment [2]; 0.7% in experiment [3]; 13.3% in experiment [4]; -35.6% in experiment [5]; -28.8% in experiment [6].
Turning to `C[C@@H]1C[C@@H]2C(=O)N(c3ccccc3)C(=O)[C@@H]2c2[nH]c3ccc(Br)cc3c21`, the growth inhibition in experiment [1] was 0.2%; in experiment [2] it was -12.6%; in experiment [3], 15.8%; in experiment [4] it was 0.25%; in experiment [5], -7.95%; in experiment [6], -20.1%.
Consider `COC(=O)C(CC(=O)[C@H]1CC[C@H]2[C@@H]3CC[C@H]4C[C@@H](OC(C)=O)CC[C@]4(C)[C@H]3CC[C@]12C)OC(C)=O` (stereo partly drawn), for which the growth inhibition in experiment [1] is 51.5%; in experiment [2], 40.9%; in experiment [3], 57.5%; in experiment [4] it was 53%; in experiment [5] it was -2.7%; in experiment [6], 44.2%.
`O=C1c2ccccc2-c2nc(-c3ccncc3)cc3c2c1nc1ccccc13`: the growth inhibition was 25.6% in experiment [1]; 18.4% in experiment [2]; 27.2% in experiment [3]; 11.1% in experiment [4]; 14.1% in experiment [5]; 34.4% in experiment [6].
Turning to `CCOC(=O)c1cnc(=S)n(CCC(C)C)c1N`, the growth inhibition in experiment [1] is -11.2%; in experiment [2] it was 8.25%; in experiment [3], 12.7%; in experiment [4], -40.5%; in experiment [5] it was 2.9%; in experiment [6], 4.95%.
As for `CCCC1=C(OC)C(=O)c2c(C)cc(Cl)nc2C1=O`, the growth inhibition is 48.5% in experiment [1]; 48.2% in experiment [2]; 86.2% (active) in experiment [3]; 78.8% (active) in experiment [4]; 87.5% (active) in experiment [5]; 38.9% in experiment [6].
Turning to `COc1ccc(/C=C2\N=C(N3CCOCC3)NC2=O)cc1`, the growth inhibition in experiment [1] was -4.15%; in experiment [2], 7.25%; in experiment [3] it was 10.4%; in experiment [4], -13.8%; in experiment [5], -3.4%; in experiment [6], -43.8%.
Consider `CCCCc1c(O)c(N=NC(=O)C[N+](C)(C)C)c2ccccc2c1O`, for which the growth inhibition was 31.5% in experiment [1]; 40.2% in experiment [2]; 22.8% in experiment [3]; 11.6% in experiment [4]; 0.85% in experiment [5]; 36.9% in experiment [6].
Take `Cc1cc(N(CCC#N)CCC#N)ccc1/C=C/C(=O)Nc1cccc(Cl)c1`: the growth inhibition was 8.95% in experiment [1]; 4.6% in experiment [2]; 3.55% in experiment [3]; 13.2% in experiment [4]; 27.4% in experiment [5]; 7.65% in experiment [6].
On to `COC(=O)CCC1=C(C)C2=NC1=CC1=NC(=CC3=NC(=Cc4[nH]c(/c(=C\O)c4C)=C2)C(C=O)=C3C)C(C)=C1CCC(=O)OC`, for which the growth inhibition in experiment [1] was 28.1%; in experiment [2], 16.5%; in experiment [3], 32.2%; in experiment [4], 26.9%; in experiment [5] it was 9.15%; in experiment [6], 11.6%.
Consider `OC1COCCC(O)(CNCc2ccccc2)C1O` (stereo not drawn), for which the growth inhibition in experiment [1] is 7.4%; in experiment [2], 16.6%; in experiment [3], -3.95%; in experiment [4] it was 8.15%; in experiment [5], -6.95%; in experiment [6] it was -9.1%.
